A short description of test [1]: viability loss with induced miR-34 in A549 – imaging, A549 dox-inducible miR-34, nuclei and caspase counts, primary screen (AID 1347080). The conditions noted are these: A549 miR-34 inducible, Hoechst nuclei count, 48 h.
A short description of test [2]: MELAS cybrid and Rieske KO viability enhancers – cell-based, MELAS cybrids, Rieske KO mouse fibroblasts, CellTiter-Glo, primary screen (AID 1508586;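 active = mean z-score across replicates of 1.96 or higher in either the MELAS or the Rieske mutant cell line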;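 also: z relative to plate mean and SD of compound and empty wells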). The conditions noted are these: low glucose.
Where [3] appears, read: stronger effect = lower value, cell number ratio, induced over uninduced.
Where [4] appears, read: measured here: relative caspase fold change +Dox/-Dox.
The mark [5] stands for this setting: measured here: total cells with miR-34 induction, stronger effect = lower value.
[6] abbreviates: measured here: total cells without miR-34 induction.
Where [7] appears, read: MELAS cybrid survival, CellTiter-Glo 48 h, stronger effect = higher value.
Where [8] appears, read: Rieske KO mouse fibroblast survival, CellTiter-Glo 72 h.

The source made the active and inactive calls.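 The calls were made as follows, unless noted: active = compounds whose cell count with miR-34 switched on is under 0.7 times the count with it off; inactive = the rest.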
Also: test concentration not given here.

With `CCOC(=O)C(CCc1ccccc1)NC1CSC(c2cccs2)CN(CC(=O)O)C1=O` (stereo not drawn), the fold change in test [1] (setting [3]) was 1.05 (inactive); in test [1] (setting [4]) it was 0.5. Also, the cell count in test [1] (setting [5]) came to 8260; in test [1] (setting [6]), 7900. For the same compound, the z-score in test [2] (setting [7]) is -0.343 (inactive); in test [2] (setting [8]), -0.0675.
Consider `C=C1C(=O)OC2C1CCC(C)=CCC[C@@]1(C)OC21` (stereo partly drawn), for which the fold change in test [1] (setting [3]) was 0.965 (inactive); in test [1] (setting [4]), 0.646. Also, the cell count in test [1] (setting [5]) amounted to 8720; in test [1] (setting [6]), 9040. Further, the z-score in test [2] (setting [7]) is 0.936 (inactive); in test [2] (setting [8]), -0.281.
As for `COC1C(=O)[C@]2(C)C(OC)C[C@H]3OC[C@@]3(OC(C)=O)[C@H]2C(OC(=O)c2ccccc2)[C@@]2(O)CC(OC(=O)C(O)C(NC(=O)OC(C)(C)C)c3ccccc3)C(C)=C1C2(C)C` (stereo partly drawn), the values for the fold change in test [1] (setting [3]) and in test [1] (setting [4]) were 1.03 (inactive) and 0.843, respectively. Besides, the cell count in test [1] (setting [5]) is 2690; in test [1] (setting [6]), 2620. The z-score in test [2] (setting [7]) was 1.6 (inactive); in test [2] (setting [8]), -0.148.
As for `COc1cccc2c1C(=O)c1c(O)c3c(c(O)c1C2=O)C[C@@](O)(C(C)=O)CC3O[C@H]1CC(N)C(O)C(C)O1` (stereo partly drawn), the fold change in test [1] (setting [3]) is 0.959 (inactive); in test [1] (setting [4]) it was 0.948. Besides, the cell count in test [1] (setting [5]) was 2300; in test [1] (setting [6]), 2390. The results for the z-score in test [2] (setting [7]) and in test [2] (setting [8]) were 2.59 (active) and -0.443, respectively.
In the case of `Cc1cn(C2CC(O)C(CO)O2)c(=O)[nH]c1=O` (stereo not drawn), the fold change was 0.853 (inactive) in test [1] (setting [3]) and 1.28 in test [1] (setting [4]). In addition, the cell count was determined as 7950 in test [1] (setting [5]) and 9310 in test [1] (setting [6]). Also, the z-score in test [2] (setting [7]) is -0.34 (inactive); in test [2] (setting [8]), 0.719.
`CCCCc1nc2cc(C=CC(=O)NO)ccc2n1CCN(CC)CC`: the fold change in test [1] (setting [3]) was 1.12 (inactive); in test [1] (setting [4]) it was 0.731. Moreover, the cell count in test [1] (setting [5]) is 1070; in test [1] (setting [6]) it was 951. For the same compound, the z-score was 0.665 (inactive) in test [2] (setting [7]) and -0.474 in test [2] (setting [8]).
For the compound `Cn1cc(C=CC(=O)c2cccc(F)c2)cc1C=CC(=O)NO`, the values for the fold change in test [1] (setting [3]) and in test [1] (setting [4]) were 0.9 (inactive) and 1.19, respectively. For the same compound, the cell count was determined as 7610 in test [1] (setting [5]) and 8450 in test [1] (setting [6]). Further, the z-score is -0.416 (inactive) in test [2] (setting [7]) and 0.68 in test [2] (setting [8]).
For the compound `CCC[C@@H]1OC2C[C@H]3[C@@H]4CCC5=CC(=O)C=C[C@]5(C)[C@@H]4C(O)C[C@]3(C)[C@@]2(C(=O)CO)O1` (stereo partly drawn), the fold change in test [1] (setting [3]) was 1.01 (inactive); in test [1] (setting [4]), 0.72. For the same compound, the cell count in test [1] (setting [5]) worked out at 3350; in test [1] (setting [6]), 3330. For the same compound, the z-score is -0.541 (inactive) in test [2] (setting [7]) and -0.57 in test [2] (setting [8]).
On to `CC1CCO[C@H]2Cn3cc(C(=O)NCc4ccc(F)cc4F)c(=O)c(O)c3C(=O)N12` (stereo partly drawn), for which the fold change was 1 (inactive) in test [1] (setting [3]) and 0.731 in test [1] (setting [4]). The figures for the cell count in test [1] (setting [5]) and in test [1] (setting [6]) were 8400 and 8370, respectively. The z-score in test [2] (setting [7]) was -0.34 (inactive); in test [2] (setting [8]), 0.66.
Regarding `CC(=O)OC1C(=O)[C@]2(C)C(O)CC3OC[C@@]3(OC(C)=O)C2C(OC(=O)c2ccccc2)[C@]2(O)CC(OC(=O)C(O)C(NC(=O)c3ccccc3)c3ccccc3)C(C)=C1C2(C)C` (stereo partly drawn), the results for the fold change in test [1] (setting [3]) and in test [1] (setting [4]) were 0.984 (inactive) and 0.702, respectively. Moreover, the cell count came out at 1360 in test [1] (setting [5]) and 1380 in test [1] (setting [6]). For the same compound, the z-score in test [2] (setting [7]) was 1.51 (inactive); in test [2] (setting [8]), 0.434.
In the case of `N#Cc1ccc2[nH]c(O)c(-c3ccc(CN4CCOCC4)cn3)c2c1`, the fold change is 0.757 (inactive) in test [1] (setting [3]) and 0.717 in test [1] (setting [4]). Besides, the cell count came out at 2200 in test [1] (setting [5]) and 2900 in test [1] (setting [6]). For the same compound, the values for the z-score in test [2] (setting [7]) and in test [2] (setting [8]) were 1.12 (inactive) and -0.87, respectively.
Consider `CCOc1nc2cccc(C(=O)O)c2n1Cc1ccc(-c2ccccc2-c2noc(=O)[nH]2)cc1`, for which the values for the fold change in test [1] (setting [3]) and in test [1] (setting [4]) were 0.988 (inactive) and 0.55, respectively. Further, the figures for the cell count in test [1] (setting [5]) and in test [1] (setting [6]) were 8580 and 8680, respectively. In addition, the z-score was -0.267 (inactive) in test [2] (setting [7]) and -0.0268 in test [2] (setting [8]).
Regarding `O=C(OC1C[N+]2(CCCOc3ccccc3)CCC1CC2)C(O)(c1cccs1)c1cccs1` (stereo not drawn), the fold change in test [1] (setting [3]) is 0.946 (inactive); in test [1] (setting [4]), 1.31. For the same compound, the results for the cell count in test [1] (setting [5]) and in test [1] (setting [6]) were 8940 and 9450, respectively. Also, the z-score in test [2] (setting [7]) is -0.202 (inactive); in test [2] (setting [8]) it was -0.179.
For `CC(O)[C@@H]1C(=O)N2C(C(=O)O)=C(SC3CNC(CNS(N)(=O)=O)C3)C(C)[C@@H]12` (stereo partly drawn), the values for the fold change in test [1] (setting [3]) and in test [1] (setting [4]) were 0.983 (inactive) and 0.831, respectively. Moreover, the figures for the cell count in test [1] (setting [5]) and in test [1] (setting [6]) were 7900 and 8030, respectively. Besides, the z-score is -0.367 (inactive) in test [2] (setting [7]) and -0.0647 in test [2] (setting [8]).
As for `CC1CC(C(=O)O)C2CC[C@]3(C)C(=CC[C@H]4[C@@]5(C)CCC(O)C(C)(C)[C@@H]5CC[C@]43C)[C@H]2C1C` (stereo partly drawn), the fold change in test [1] (setting [3]) was 0.867 (inactive); in test [1] (setting [4]), 0.88. Besides, the cell count was 8220 in test [1] (setting [5]) and 9470 in test [1] (setting [6]). Also, the z-score in test [2] (setting [7]) was -0.234 (inactive); in test [2] (setting [8]), 0.804.
On to `N#CSc1cc(SC#N)c(N)nc1N`, for which the figures for the fold change in test [1] (setting [3]) and in test [1] (setting [4]) were 1.07 (inactive) and 0.703, respectively. Also, the cell count in test [1] (setting [5]) came out at 1940; in test [1] (setting [6]) it was 1820. Besides, the z-score is -0.481 (inactive) in test [2] (setting [7]) and -2.9 in test [2] (setting [8]).
For `CCNc1nc(Nc2cc(F)c(C(=O)N3CCOCC3)cc2OC)ncc1C(F)(F)F`, the fold change in test [1] (setting [3]) was 0.9 (inactive); in test [1] (setting [4]) it was 0.418. Also, the cell count in test [1] (setting [5]) was found to be 8080; in test [1] (setting [6]), 8970. In addition, the z-score is -0.325 (inactive) in test [2] (setting [7]) and -0.142 in test [2] (setting [8]).
Take `CC(C)N(CC1OC(n2cnc3c(N)ncnc32)C(O)C1O)C1CC(CCc2nc3ccc(C(C)(C)C)cc3[nH]2)C1` (stereo not drawn): the figures for the fold change in test [1] (setting [3]) and in test [1] (setting [4]) were 0.923 (inactive) and 0.796, respectively. The values for the cell count in test [1] (setting [5]) and in test [1] (setting [6]) were 8950 and 9700, respectively. Besides, the z-score is -0.166 (inactive) in test [2] (setting [7]) and -0.146 in test [2] (setting [8]).
For the compound `CC(C)C(C(=O)Nc1ccc(C(=O)NO)cc1)c1ccccc1` (stereo not drawn), the fold change in test [1] (setting [3]) is 0.964 (inactive); in test [1] (setting [4]) it was 0.891. For the same compound, the results for the cell count in test [1] (setting [5]) and in test [1] (setting [6]) were 1000 and 1040, respectively. For the same compound, the z-score in test [2] (setting [7]) is 2.39 (active); in test [2] (setting [8]), 0.0158.
For the compound `CCOC(=O)C(CCc1ccccc1)NC(C)C(=O)N1Cc2cc(OC)c(OC)cc2CC1C(=O)O` (stereo not drawn), the fold change in test [1] (setting [3]) is 0.97 (inactive); in test [1] (setting [4]) it was 0.414. Further, the cell count in test [1] (setting [5]) was determined as 7830; in test [1] (setting [6]), 8070. The z-score was -0.293 (inactive) in test [2] (setting [7]) and -0.111 in test [2] (setting [8]).
Regarding `O=C(Nc1ccccc1)N1CCN(c2nc(-c3ccccc3)ns2)CC1`, the fold change was 1.02 (inactive) in test [1] (setting [3]) and 0.483 in test [1] (setting [4]). The cell count in test [1] (setting [5]) was 7250; in test [1] (setting [6]), 7080. In addition, the z-score in test [2] (setting [7]) is -0.215 (inactive); in test [2] (setting [8]), 0.0401.
Turning to `CC(C)C1C(=O)NC(CCCN=C(N)N)C(=O)NCC(=O)NC(CC(=O)O)C(=O)NC(Cc2ccccc2)C(=O)N1C` (stereo not drawn), the fold change in test [1] (setting [3]) was 0.841 (inactive); in test [1] (setting [4]) it was 0.758. The cell count in test [1] (setting [5]) turned out to be 304; in test [1] (setting [6]) it was 361. The z-score is 0.703 (inactive) in test [2] (setting [7]) and -0.232 in test [2] (setting [8]).
Consider `O=C(C=Cc1ccccc1)NC(NC(=S)Nc1cccc2cccnc12)C(Cl)(Cl)Cl` (stereo not drawn), for which the values for the fold change in test [1] (setting [3]) and in test [1] (setting [4]) were 0.979 (inactive) and 0.343, respectively. In addition, the cell count in test [1] (setting [5]) amounted to 6780; in test [1] (setting [6]) it was 6920. Also, the z-score in test [2] (setting [7]) was -0.276 (inactive); in test [2] (setting [8]), 0.21.

The record behind these values is PubChem BioAssay.
